Hits are enriched below; roughly 4.5% of the tested compounds scored in any of these assays.
Beta apoptosis – beta cell apoptosis inhibition; INS-1E cytokine-induced death, ATP luminescence, 48 h; percent of positive-control rescue, neutral wells zero; actives 0.8% (n = 300,000); protection from apoptosis, % (no concentration beside the values);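 active means Every replicate reaches about 75%, or at least half do and their mean reaches it too, limit read from the data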;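 further: higher means more ATP so stronger rescue from cytokine killing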
CSC inhib – cancer stem cell inhibition | cancer stem cell-like cells viability, luminescence | inhibition, % at 7.5 µM | actives 1.1% (n = 300,000) | AID 2717; in the data active means inhibition above about 75%; tested in HMLE shEcad cells
Jurkat NFkB inh – inhibitors of the PMA/ionomycin-induced NF-kB reporter in Jurkat cells. inhibition, % at 4 µM. actives 0.53% (n = 330,000). PMA/ionomycin-induced NF-kB luciferase reporter, luminescence; in the data active means inhibition above about 50%
Gli-Sufu block – blocks Gli-Sufu signaling in a luciferase reporter. actives 0.74% (n = 340,000). Sufu-KO-LIGHT fibroblasts, Gli luciferase reporter luminescence. inhibition, % at 5 µM;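 active means inhibition above about 55%, limit read from the data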
697 NFkB inh – inhibitors of the PMA/ionomycin-induced NF-kB reporter in 697 B cells. 697 B-cell NF-kB luciferase reporter, 16 h. inhibition, % at 4 µM. actives 0.33% (n = 330,000). AID 435022; in the data active means inhibition above about 35%
Mdm2 MdmX PPI – disrupts the human Mdm2-MdmX interaction | O15151+Q00987 | SaOS-2 split-luciferase Mdm2/MdmX complementation, luminescence | inhibition, % at 8 µM | actives 3% (n = 330,000) | AID 485346;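 active means inhibition of at least 50% at 8 µM in the primary screen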
Jurkat NFkB conf – inhibitors of the PMA/ionomycin-induced NF-kB reporter in Jurkat cells, retest; inhibition, % at 4 µM; shares compounds with Jurkat NFkB inh; actives 27% (n = 2,700); Jurkat NF-kB luciferase, 16 h;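 active means inhibition reaching about 45% at 4 µM in either replicate, limit read from the data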
697 NFkB conf – inhibitors of the PMA/ionomycin-induced NF-kB reporter in 697 B cells, retest. AID 449746. actives 35% (n = 2,000). shares compounds with 697 NFkB inh. 697 B-cell NF-kB luciferase, 16 h. inhibition, % at 4 µM; in the data active means inhibition mostly above about 28%, no sharp cut-off; inactive means mostly below about 22%
Each line names hits and unclear results; the compound was inactive in the other large screens (follow-up assays come after a bar, where shown).

c1cncc(Nc2nc(-c3cccnc3)cs2)c1	none
Cc1nn(C(C)C(=O)NCc2ccco2)c(C)c1[N+](=O)[O-] (centres undefined)	none
CC[C@H]1C(Nc2ccccc2)C[C@@H]2CCN3C(=O)CC[C@H]1[C@H]23 (some centres undefined)	none (no result: Beta apoptosis, CSC inhib, Jurkat NFkB inh, 697 NFkB inh, Mdm2 MdmX PPI)
O=C(CS(=O)(=O)Cc1ccccc1)Nc1nc2c(s1)CCCC2	none
CN(NC(=O)c1ccc(Cl)cc1)c1nc(-c2ccccc2)nnc1C(F)(F)F	none
COC(=O)CNC(=O)COC(=O)/C=C/c1ccc2ccccc2n1	none
O=C(C1CCCN(S(=O)(=O)c2ccc(Br)cc2)C1)N1CCN(Cc2ccccc2)CC1 (centres undefined)	none
Cc1ccc(OCC(=O)N2CCN(C(=O)Cc3ccccc3)CC2)cc1	none
Cc1ccc(-n2nc(C(=O)N3CCOCC3)cc2-c2ccc(Cl)cc2)cc1	none
COc1ccc2nc(SCC(C)=O)c(C#N)cc2c1	none
Cc1ccc(C)c(N(C)S(=O)(=O)c2ccc3c(c2)oc(=O)n3C)c1	none (no result: Beta apoptosis)
COc1ccc(Cn2c(C3CC3)nc3ccc(NC(=O)C4CC4)cc3c2=O)cc1	none (no result: CSC inhib) | Jurkat NFkB conf inactive | 697 NFkB conf inactive
N/C(=N\OC(=O)c1ccc(Cl)cc1Cl)c1cccnc1	none
Cc1c(-c2nc(N)nc(Nc3ccccc3F)n2)oc2ccccc12	none | Jurkat NFkB conf inactive
O=C(CN(c1ccccc1)S(=O)(=O)c1ccc(F)cc1)NCc1cccs1	none (no result: CSC inhib)
O=C(Nc1ccc2c(c1)CCC2)c1ccccc1F	none (no result: Gli-Sufu block) | Jurkat NFkB conf inactive | 697 NFkB conf inactive
CCOc1ccc(/C=C2\SC(=S)N(CCC(=O)O)C2=O)cc1	Jurkat NFkB inh 52.5, 697 NFkB inh 77.2 | Jurkat NFkB conf 61.0 | 697 NFkB conf 66.5
CCOC(=O)c1c(C)[nH]c(C(=O)CSc2ccccc2)c1C	none | Jurkat NFkB conf inactive | 697 NFkB conf inactive
O=[N+]([O-])c1ccc2[nH]c(O)c(N=Nc3ccc(F)cc3)c2c1	none
CN(C(=O)c1ccc(NC(=O)Cc2cccc(NC(=O)C3CCCN(C(=O)C4CCCC4)C3)c2)cc1)C1CCCC1 (centres undefined)	none
COc1ccccc1-c1cnn2c(NC3CCCC3)cc(C)nc12	none
CC(=O)Oc1ccc(C(=O)NC(C)CCc2ccccc2)cc1 (centres undefined)	none
O=C(NNC(=O)C12CC3CC(CC(C3)C1)C2)c1cnccn1	none
O=C(NCCC1CCCCN1S(=O)(=O)c1cccs1)C(=O)Nc1ccccc1 (centres undefined)	none (no result: Beta apoptosis)
Cc1ccc(NC(=O)c2noc3c2CCCCC3)cc1	none | Jurkat NFkB conf inactive
Cc1ccc2nc(-c3ccccc3N)[nH]c2c1	none | 697 NFkB conf inactive
CC(=O)n1cc(CO)c2ccccc21	none (no result: Beta apoptosis)
Cc1oc(-c2ccc(-c3ccccc3)cc2)nc1CN1CCN(CC(=O)N(C)C)CC1	none (no result: Beta apoptosis) | 697 NFkB conf inactive
O=S1(=O)C=C(Sc2nc3ccccc3s2)c2ccccc21	Beta apoptosis 122, CSC inhib 141, Jurkat NFkB inh 97 | Jurkat NFkB conf 92 | 697 NFkB conf inactive
CN1/C(=C\C(=O)C[n+]2ccc3ccccc3c2)C(C)(C)c2ccccc21	Jurkat NFkB inh 83, 697 NFkB inh 49 (no result: Beta apoptosis, CSC inhib) | Jurkat NFkB conf 79 | 697 NFkB conf inactive
OC1(CNCc2cn[nH]c2-c2cc3ccccc3o2)CCCCC1	none (no result: CSC inhib)
Cc1ccc(N=Nc2ccc3ccccc3c2O)cc1	none | 697 NFkB conf inactive
Cc1ccc(NC(=O)c2cnn(-c3ccccc3)c2C)cc1C	none | Jurkat NFkB conf inactive | 697 NFkB conf inactive
Cc1ccc(-c2nc3ccccc3s2)cc1NC(=S)NC(=O)/C=C/c1ccco1	none
Cc1ccc(O)c(-c2cc(-c3ccc(F)cc3)no2)c1	none (no result: Beta apoptosis) | Jurkat NFkB conf inactive
COc1ccc(C(=O)Nc2cc3c(cc2N2CCCCC2)n(C)c(=O)n3C)cc1OC	none
C[C@H](NC(=O)c1nc[nH]c1C(=O)N[C@@H](C)C(=O)OCc1ccccc1)C(=O)OCc1ccccc1	Jurkat NFkB inh 51, 697 NFkB inh 56 | Jurkat NFkB conf 86 | 697 NFkB conf 60
Cc1ccc(C2(C(F)(F)F)NC(=O)N3CCCN=C3S2)cc1 (centres undefined)	Jurkat NFkB inh 51.6 | Jurkat NFkB conf inactive
Cc1cccc(COCC(Cc2ccccc2)N2CCN(C(=O)c3ccc(Cl)c(Cl)c3)CCC2=O)c1 (centres undefined)	none
COc1cc(OC)c(C2=NOC(C(=O)NCc3cccnc3)C2)cc1Cl (centres undefined)	none (no result: Beta apoptosis, CSC inhib)
CCC1(c2ccc(OC)cc2)NC(=O)N(CC(=O)c2ccc3c(c2)OCCO3)C1=O (centres undefined)	none (no result: CSC inhib)
C=CCn1c(NS(=O)(=O)c2ccccc2)c(S(=O)(=O)c2ccc(C)cc2)c2nc3ccccc3nc21	none (no result: Jurkat NFkB inh, 697 NFkB inh, Mdm2 MdmX PPI)
CC(C)CNC(=O)CSc1nc2nn(-c3ccccc3)c(=O)c-2c2n1CCCCC2	none
CNC(=O)c1ccc(S(=O)(=O)c2ccc(Cl)cc2)c(NC(C)=O)c1	none (no result: Beta apoptosis, CSC inhib)
CCOC(=O)c1ccc(NCCc2ccc(OC)c(OC)c2)c(N)c1	none
CCOC(=O)C1=CN(Cc2cccc(F)c2)S(=O)(=O)N(CC)C1c1ccc(F)c(Cl)c1 (centres undefined)	none (no result: Beta apoptosis, CSC inhib, Jurkat NFkB inh)
CC(=O)c1c(C)nc(Nc2nc3ccccc3s2)nc1C	none | 697 NFkB conf inactive
O=C(Nc1ccc(S(=O)(=O)Nc2ccc(F)cc2)cc1)c1ccc(CN2CCOCC2)cc1	Jurkat NFkB inh 63.4, 697 NFkB inh 47.2 | Jurkat NFkB conf 62.7 | 697 NFkB conf inactive
Fc1ccc(-c2nc3c(-c4ccccc4)cnn3cc2CCN2CCOCC2)cc1	none
COc1cccc(-c2cc3onc(-c4ccccc4)c3c(=O)n2C)c1	none | Jurkat NFkB conf inactive | 697 NFkB conf inactive
COc1ccc(OC)c2c1C(=O)c1ccccc1C2=O	none
COc1cc(SC)ccc1C(=O)Nc1ccccn1	none | Jurkat NFkB conf inactive
CCOc1ccc2nc(NC(=O)c3ccoc3C)sc2c1	none | Jurkat NFkB conf inactive | 697 NFkB conf inactive
CCN(c1ccccc1)S(=O)(=O)c1ccc(OC)c(NC(=O)c2ccc(=O)[nH]c2)c1	none
CCc1ccc([C@@H]2CC=C(C(=O)O)[C@H](c3ccc(C)cc3)N2S(=O)(=O)c2ccc(C)cc2)cc1	none (no result: Beta apoptosis, CSC inhib)
CC(/C=N/Nc1nc2ccccc2[nH]1)=C\c1ccccc1	none | Jurkat NFkB conf inactive | 697 NFkB conf inactive
COc1ccccc1CCC(=O)NCCCn1ccc2ccccc21	none
Cc1onc(-c2ccccc2)c1C(=O)Nc1cc(C(F)(F)F)ccc1N1CCOCC1	Jurkat NFkB inh 56 | Jurkat NFkB conf inactive
COC(=O)CSc1nc(-c2cccs2)ccc1C#N	none (no result: CSC inhib) | Jurkat NFkB conf inactive
O=C(OCCCOC(=O)c1ccc(O)cc1)c1ccc(O)cc1	none
Cc1ccnc(NC(=O)c2sc3ccccc3c2Cl)c1	none | Jurkat NFkB conf inactive | 697 NFkB conf inactive
Cc1ccc(-c2nc3ccccc3o2)cc1NC(=O)Cc1cccs1	none
NC1=NC[C@H](Cc2ccc(O)cc2)N1CCc1cc(C(F)(F)F)cc(C(F)(F)F)c1	none

Screens (PubChem BioAssay)
